High-throughput results as filed in PubChem.
Rab9 promoter act: activators of Rab9 promoter. Huh7 Rab9 promoter-luciferase reporter, luminescence, 24 h. Potency, µM (top dose mostly 9.22 µM), for the others: at the highest dose activation, negative = inhibition, most hits filed as activators. 2.8% of 320,000 active. AID 485297; note: % of control where 0% means no effect; nearly all actives have a fitted effect of over 60% in size
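Cells were plated at 1500 per well in reduced-serum medium with 10% FBS and left 2 h. Compound in DMSO was then added for 24 h at 37 °C. Reporter signal was read by luminescence after 10 min with luciferase detection reagent.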
NPC1 prom act: activators of NPC1 promoter; Huh7 NPC1 promoter luciferase reporter, 24 h; Potency, µM (top dose mostly 9.22 µM), inactives show at the highest dose activation, most hits filed as activators; 2.4% of 320,000 active; AID 485313; note: % of control where 0% means no effect; nearly all actives have a fitted effect of over 60% in size
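Compounds in DMSO were transferred onto Huh7 NPC1-luciferase reporter cells pre-incubated 2 h; after 24 h at 37 °C, Amplite reagent was dispensed and luminescence recorded 10 min later.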
SMN2 splice up: enhancers of SMN2 splice variant expression | AID 1458 | HEK293 SMN2-luciferase splicing reporter, luminescence, 30-36 h | Potency, µM (doses to about 46.1 µM), for inactives: top-dose activity change, positive = activation, most hits filed as activators | 2.8% of 210,000 active; note: % of control where 0% means no effect; nearly all actives have a fitted effect of over 55% in size
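HEK293 cells carry an SMN2 minigene-luciferase reporter in which exon 7 inclusion puts luciferase in frame. Cells were seeded at 2000 cells/well, attached for 10-12 hours, then exposed to compounds for 30-36 hours at 37C before ONE-Glo luminescence.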
KinaseGlo FLuc: counter-screen: inhibitors of Kinase-Glo firefly luciferase. Q27757. Kinase-Glo luciferase, ATP luminescence, 8 min. Potency, µM (highest dose often 38.3 µM), for inactives: at the highest dose activity change, negative = inhibition, usual class: inhibitors. 0.28% of 200,000 active. AID 1379; note: % is set by controls: 0 for no effect and ±100 for the full control effect; nearly all actives have a fitted effect of over 60% in size
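Light output from Kinase-Glo luciferase with luciferin and 10 uM ATP in 50 mM imidazole pH 7.2, KCl, MgCl2, Tween 20, BSA; compound pin-delivered, 8-min ambient incubation, then luminescence read.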
ELG1 genotox: inducers of genotoxicity in HEK293T ELG1-luciferase cells; HEK293T ELG1-luciferase reporter, luminescence, 16 h; Potency, µM (series often up to 46 µM), for inactives: top-dose activity change, positive = activation, actives largely listed as activators; 1.3% of 330,000 active; AID 504466; note: % of control where 0% means no effect; nearly all actives have a fitted effect of over 60% in size
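Screening used a luciferase reporter fused to human ELG1 in HEK293T cells. Luminescence was read on a CCD plate imager after 16 hr exposure and 30 min ONE-Glo incubation.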
FLuc counter: firefly luciferase modulation, counter-screen for miR-21 project | purified FLuc, Km substrates, luminescence inhibition | 6.9% of 360,000 active | P08659 | Potency, µM (top dose mostly 57.5 µM), inactives show at the top dose activity change, negative = inhibition, most hits filed as inhibitors | AID 588342;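 note: plate controls were vehicle for no effect and reference inhibitor for full effect; nearly all actives have a fitted effect of over 55% in size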
Target sequence (P08659 whole entry, looked up): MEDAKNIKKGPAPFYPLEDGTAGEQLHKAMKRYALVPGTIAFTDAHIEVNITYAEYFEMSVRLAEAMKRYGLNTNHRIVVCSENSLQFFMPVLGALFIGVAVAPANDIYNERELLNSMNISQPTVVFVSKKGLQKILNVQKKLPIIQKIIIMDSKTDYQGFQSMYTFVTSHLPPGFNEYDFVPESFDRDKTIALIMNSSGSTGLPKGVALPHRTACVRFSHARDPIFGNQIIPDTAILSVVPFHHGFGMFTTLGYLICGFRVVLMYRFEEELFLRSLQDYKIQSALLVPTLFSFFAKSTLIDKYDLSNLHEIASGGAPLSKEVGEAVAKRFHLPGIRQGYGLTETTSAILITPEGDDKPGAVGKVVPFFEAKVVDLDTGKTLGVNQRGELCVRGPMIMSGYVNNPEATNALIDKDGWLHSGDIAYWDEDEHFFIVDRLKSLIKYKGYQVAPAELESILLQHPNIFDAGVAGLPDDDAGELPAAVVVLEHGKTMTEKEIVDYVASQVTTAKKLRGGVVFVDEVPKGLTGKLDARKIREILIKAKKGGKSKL
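Biochemical qHTS of compounds, final roughly 60 µM downward over six points, against 10 nM purified firefly luciferase using Km concentrations of substrates (10 uM D-luciferin, 10 uM ATP) in Tris acetate pH 7.5 buffer; luminescence output.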
* = called active by the depositor; ? = inconclusive; nt = no result shown; [ ] = remark or other dose. Most compounds without a hit are left out; they make up all but 7.5% or so of the library. Calls come from the whole dose curve; as a rule, active = well fitted curve in the direction sought with a large enough effect; inconclusive = small, poorly fitted or top-dose-only effect, or another doubt; inactive = no such curve, though single readings can be large; an effect the other way counts as inactive or inconclusive. Potency is the fitted concentration of half-maximal effect.

SMILES | Rab9 promoter act | NPC1 prom act | SMN2 splice up | KinaseGlo FLuc | ELG1 genotox | FLuc counter
O=C(CSc1ncccn1)N/N=C/c1ccc2c(c1)OCO2 | ? | 26% | nt | nt | ? | 11µM*
COc1ccc(/C(C)=N/N2CCCCC2)c(O)c1 | 18% | 5% | nt | nt | 7% | 9.5µM*
Cc1ccc(C(=O)N2CCc3cc(CNC(=O)c4ccccc4F)ccc32)cc1 | nt | nt | nt | nt | nt | 19µM*
CCC(C)C(NC(N)=O)C(=O)Nc1ccc(C(=O)OC)cc1 (stereo not given) | 18% | -5% | 8% | 1% | -4% | -4%
COc1ccc(-c2csc(NC(=O)COC(=O)c3ccco3)n2)cc1 | 3.2µM* | 4µM* | 13µM* | 2% | ? | ?
CCc1cc(C(=O)N2CCN(S(=O)(=O)c3cc(C)ccc3C)CC2)sc1C | -4% | 0% | nt | nt | -4% | nt
CCN(CC)CC(=O)Nc1scc2c1c(=O)oc1ccccc12 | ? | ? | nt | nt | 12% | ?
COCCCNC(=O)CCC(=O)Nc1ccc2nc(N3CCOCC3)cc(C)c2c1 | ? | 2% | ? | 5% | 7% | ?
CC(Nc1c[nH]c(=O)[nH]c1=O)c1ccccc1 (stereo not given) | 8% | 1% | nt | nt | 1% | 0%
CCOc1ccc(/C=N/NC(=O)c2ccccc2NC(=O)c2ccc(OC)cc2)cc1 | ? | ? | 119% | ? | 14% | 0.38µM*
COc1ccc2oc(C(=O)NN3C(C)CCCC3C)c(C)c2c1 (stereo not given) | -4% | -7% | 13% | 2% | 1% | -2%
Nc1nnc(-c2ccc(Cl)cc2Cl)s1 | ? | 25% | nt | 1% | ? | 12µM*
O=C(Nc1cc(F)c(Br)cc1F)c1ccc(Cl)cc1 | 1.8µM* | 2.2µM* | nt | nt | ? | 2.7µM*
COc1ccc(/C=C/C(=O)c2nc3ccccc3n2CC(=O)c2ccc(OC)cc2)cc1 | -5% | -3% | 10% | -3% | -7% | 9.5µM*
COc1ccccc1OCCC(=O)NNC(=O)c1ccccc1F | 2% | -2% | nt | nt | 3% | 2%
Cc1ccc(OCC(=O)N/N=C2\CCOc3c(C)cccc32)cc1 | -2% | 6% | -13% | 0% | -3% | ?
Cc1ccc(NC(=O)c2ccc3c(=O)n4c(nc3c2)CCCCC4)nc1 | ? | 28% | nt | nt | -2% | ?
O=C(CSc1nnc2sc3ccccc3n12)c1ccco1 | ? | 23% | 11µM* | -3% | ? | 11µM*
Cc1ccc(CNc2ccc3c(c2)OCO3)c(C)c1 | nt | nt | 5% | -2% | nt | 21µM*
Cc1ccc(CNC(=O)COCc2cc(-c3ccc4c(c3)OCO4)on2)cc1 | nt | nt | nt | nt | nt | -14%
CC(=O)c1cccc(NC(=O)Cn2cc(C(=O)c3cccc(Cl)c3)c(=O)c3ccc(C)nc32)c1 | nt | nt | -11% | nt | nt | 0%
CCc1cccc(NC(=O)CN2C(=O)COc3ccc(S(=O)(=O)N4CCC(C)CC4)cc32)c1 | nt | nt | nt | nt | nt | 6%
CC1CCCCN1C(=O)CCS(=O)(=O)c1cccc2nonc12 (stereo not given) | 15% | 9% | 6% | -3% | -1% | 2%
Cc1cc(CNC(=O)c2cc(-c3ccccc3)nc3ccccc23)nn1C | -10% | 0% | 6% | -2% | -12% | ?
Cc1cc2ccccn2c1C(=O)Nc1ccccc1 | ? | 27% | ? | -4% | ? | 11µM*
CC(=O)c1ccc(NC(=O)COC(=O)c2ccccc2N=Nc2ccc(N(C)C)cc2)cc1 | 12% | 1% | ? | -13% | -3% | 5.4µM*
Cc1nnc(SCC(=O)Nc2nsc(-c3ccccc3)n2)s1 | 17% | 10% | 16% | 2% | -4% | ?
CCOC(=O)c1ccc(NC(=O)CCn2nnc3ccccc32)cc1 | 3% | -1% | 10% | 2% | 6% | 0%
Cc1ccccc1NC(=O)Nc1nc2ccc(S(C)(=O)=O)cc2s1 | ? | 4µM* | ? | -3% | 3% | -14%
COc1cc(NC(=O)COC(=O)c2ccc3ccccc3n2)cc(OC)c1 | -2% | -1% | nt | nt | -3% | -3%
